Compounds without any hit were thinned out: in the full panel of roughly 83,000, 20% have a hit.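 Note: values are percent growth. 100 is the growth of untreated cells, values between 100 and 0 indicate rising inhibition; between -100 and 0 indicates cell death.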 Unmarked numbers belong to inactive results. Active and inactive are the calls of the source. The calls were made as follows: active = growth percent below 10; inactive = the rest.

This test relates to U251 CNS. As to the kind of experiment: NCI-60 one-dose screen, 48 h (100 = growth as untreated, 0 = no growth, -100 = all killed). Particulars: 10 µM unless noted.
On to `Cc1nc(Nc2ccc(NC(=S)Nc3ccccc3)cc2)nc2nc(Nc3cccc(Cl)c3)[nH]c(=O)c12`, for which the growth is 92%.

For the compound `O=[N+]([O-])c1ccc(-c2cc3c(Nc4ccc(Sc5nc6ccccc6s5)c(Cl)c4)ncnc3s2)cc1`, the growth was 23%.

For `CC(=[N-])N1CCC[C@@H](Nc2c3ccccc3nc3ccccc23)C1.[Cl][Pt].[NH-]CCC[NH-]`, the growth is 44.3%.

On to `OC(c1cccc(OCc2ccccc2)c1)c1nnc(-c2ccccc2)o1` (stereo unspecified), for which the growth is 96.7%.

Take `COc1ccc(-c2nnc(SCC(=O)NC3=NN=C(c4ccccc4)CS3)o2)cc1`: the growth is 87.2%.

With `CC(=O)Nc1cccc(C2=CC(c3ccc(C)cc3)n3ncnc3N2)c1` (stereo unspecified), the growth is 97.3%.

As for `CC(C)OC(=O)NNC(=O)c1ccncc1`, the growth was 98.1%.

For `O=C(CC1Sc2ccccc2NC1=O)NNc1ccc(F)cc1` (stereo unspecified), the growth was 85.2%.

Turning to `CCCCCCCSc1ccc(C(=O)O)cc1`, the growth was 95.1%.

Regarding `CC(c1ccc(-n2cccn2)cc1)c1cnc(N2CCc3ccc(C(N)=O)cc3C2)s1` (stereo unspecified), the growth is 78.3%.

Consider `CCN(CC)CCCNC(=O)c1ccc(N)cc1`, for which the growth was 101%.

Take `CSc1nc2sc3cc(Cl)ccc3n2c(=N)c1C#N`: the growth was 89.4%.

As to `CCNCCNc1cc(C2CCCC2)c(C#N)c2nc3ccccc3n12`, the growth is -19.1% (active).

As for `COc1cc2oc3cc(C)oc(=O)c3c2cc1OC`, the growth was 102%.

Take `Cc1nc(Nc2cccc(NC(=O)Nc3ccc(Cl)cc3)c2)c2ccccc2n1`: the growth is 91.9%.

For `CCc1c(C(=O)N[C@@H]2c3cc(Cl)ccc3CC[C@@H]2O)[nH]c(C)c1C(C)=O`, the growth was 48.4%.
